As a reminder, the remaining activity is the signal under treatment as a percentage of the control signal.

Each structure is given as a SMILES string. Values without a mark were called inactive. Activity calls are given as the source filed them. How the calls were made is not given here.

For the test, the system named is Aerobactin synthetase IucA (Klebsiella pneumoniae, hypervirulent). Nature of the test: biochemical IucA inhibition screen of LOPAC library by absorbance (AID 1346212).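 Further: 100% = no compound wells and 0% = no enzyme wells.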 Particulars: IucA enzyme assay, absorbance (OD) readout; hits give low values;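 tested at 8 µM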.
Take `C=CCN1CCc2c(cc(O)c(O)c2Br)[C@@H](c2ccccc2)C1`: the remaining activity is 116%. With `CO/N=C(\C(=O)N[C@@H]1C(=O)N2C(C(=O)O)=C(CSc3nc(=O)c(=O)[nH]n3C)CS[C@H]12)c1csc(N)n1` the figure was 117%; with `NC(=O)OCC(COC(N)=O)c1ccccc1`, 100%; with `OC[C@H]1O[C@H]([S-])[C@H](O)[C@@H](O)[C@@H]1O.[Au+]`, 66.7% (active). For `CC1CN(S(=O)(=O)c2cccc3cnccc23)CCN1` (stereo not given) the value was 102%; for `Cc1cccc(C)c1OCC(C)N` (stereo not given), 113%; for `COC(=O)C(N)Cc1ccc(Cl)cc1` (stereo not given), 91.4%. For `CCCN(CC1CC1)c1nc(C)nc(Nc2c(Cl)cc(Cl)cc2Cl)c1Cl` the value was 102%; for `OCCN1CCN(CC/C=C2/c3ccccc3Sc3ccc(C(F)(F)F)cc32)CC1`, 105%. In the case of `CNCC[C@H](Oc1ccc(C(F)(F)F)cc1)c1ccccc1`, the remaining activity was 93.6%. With `CCCc1c(-c2ccc(O)cc2)nn(-c2ccc(O)cc2)c1-c1ccc(O)cc1` the figure was 102%; with `N[C@H]1CONC1=O`, 113%; with `CN(C)C(=O)/N=N/C(=O)N(C)C`, 93.2%.

`NS(=O)(=O)C#Cc1ccccc1`: the remaining activity is 118%.

Regarding `COc1cccc(-c2cc(=O)c3ccccc3o2)c1N`, the remaining activity is 95.7%. For `CC1=C(C(=O)O)N2C(=O)[C@@H](NC(=O)[C@H](N)c3ccccc3)[C@H]2SC1` the value was 118%. For `N[C@@H](Cc1c[nH]c2ccccc12)C(=O)O` the value was 91.3%. With `Cc1cc(Cn2cnc3c2C[C@@H](C(=O)O)N(C(=O)C(c2ccccc2)c2ccccc2)C3)ccc1N`, the remaining activity is 112%. For `CC(=O)S[C@@H]1CC2=CC(=O)CC[C@]2(C)[C@H]2CC[C@@]3(C)[C@@H](CC[C@@]34CCC(=O)O4)[C@H]12` the value was 108%; for `CC[C@H](C)C(=O)O[C@H]1CCC=C2C=C[C@H](C)[C@H](CC[C@@H]3C[C@@H](O)CC(=O)O3)[C@H]21`, 118%; for `O=C(O)c1cc([N+](=O)[O-])ccc1NCCCc1ccccc1`, 118%.

For `O=c1[nH]c2ccccc2c2ccccc12`, the remaining activity was 97.7%. With `N=C(N)N1CCc2ccccc2C1` the figure was 106%. On to `C[C@@H]1O[C@@H](O[C@H]2C[C@@H](O)[C@]3(CO)[C@H]4[C@H](O)C[C@]5(C)[C@@H](C6COC(=O)C6)CC[C@]5(O)[C@@H]4CC[C@]3(O)C2)[C@H](O)[C@H](O)[C@H]1O` (stereo not given in full), for which the remaining activity is 97.8%.

Take `Cc1ccc2c(c1)C(N1CCN(C)CC1)=Nc1cccnc1N2`: the remaining activity is 126%. For `CC(C)(C=O)Cc1cc(C(C)(C)C)c(O)c(C(C)(C)C)c1` the value was 115%; for `CCCCCCCCCCCCCCCC(=O)NCCO`, 118%; for `CC1=C(C)C(=O)C(CCCCC#CCCCC#CCO)=C(C)C1=O`, 118%. For `CCCCCC(O)CCCC(=O)O` (stereo not given) the value was 101%; for `Nc1c(S(=O)(=O)O)cc(Nc2ccc(Nc3nc(Cl)nc(Nc4cccc(S(=O)(=O)O)c4)n3)c(S(=O)(=O)O)c2)c2c1C(=O)c1ccccc1C2=O`, 100%. In the case of `N#C/C(=C\c1ccc(O)c(O)c1)C(=O)NCCCNC(=O)/C(C#N)=C/c1ccc(O)c(O)c1`, the remaining activity is 98.2%. With `CC1(C)CCC=[N+]1[O-]` the figure was 120%; with `NC(=O)C(=O)O`, 121%. For `CC(N)=NCc1cccc(CN)c1`, the remaining activity is 103%. For `CC(=O)Oc1cc(C(C)C)c(OCCN(C)C)cc1C` the value was 118%; for `CCCCCCCCc1ccc(-c2ccc(C(=O)O)cc2)cc1`, 124%; for `CN1CC(O)C(O)C(O)C1CO` (stereo not given), 105%. For `Nc1ccn([C@H]2CC[C@@H](CO)O2)c(=O)n1` the value was 121%. For the compound `CCCn1c(=O)[nH]c(=O)c2[nH]cnc21`, the remaining activity was 103%.

With `CN=C(NC#N)Nc1ccc(C2=NNC(=O)CC2C)cc1` (stereo not given), the remaining activity is 104%.

For the origin of these results see PubChem BioAssay.
